Test results: PubChem BioAssay (Tox21)
Values joined by “and” are separate entries in the source; they are usually repeats but may differ in a detail not shown here. Equal values may be shown once. Inconclusive results are not listed. Entries that show only a call come without a potency. A number with no mark means an inactive call. Active and inactive are the calls of the source. Calls follow the shape of the dose curve; as a rule, active = well fitted activation curve with a large enough effect in the signal ratio in the repeat runs (not every such curve was filed as active); inconclusive = weak or mixed curves, or effect the other way; inactive = flat fitted curve, though single readings scatter; the % refers to the signal ratio.

Biological target: Bile acid receptor (Homo sapiens) (UniProt Q96RI1)
Sequence (Q96RI1 whole entry, looked up): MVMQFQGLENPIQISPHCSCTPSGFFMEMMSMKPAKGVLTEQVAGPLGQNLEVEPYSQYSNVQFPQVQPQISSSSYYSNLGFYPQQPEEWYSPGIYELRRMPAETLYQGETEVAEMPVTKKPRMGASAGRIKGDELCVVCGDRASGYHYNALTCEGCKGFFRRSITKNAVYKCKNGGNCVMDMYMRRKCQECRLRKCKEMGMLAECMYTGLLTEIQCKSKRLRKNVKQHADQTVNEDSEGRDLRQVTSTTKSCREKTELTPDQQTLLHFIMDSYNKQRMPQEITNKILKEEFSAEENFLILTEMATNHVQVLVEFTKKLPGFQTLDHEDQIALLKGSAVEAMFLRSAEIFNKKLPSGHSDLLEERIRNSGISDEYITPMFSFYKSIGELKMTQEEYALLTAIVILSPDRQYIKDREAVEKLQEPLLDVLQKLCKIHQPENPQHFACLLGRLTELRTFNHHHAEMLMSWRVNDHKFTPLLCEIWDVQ
Test: qHTS assay to identify small molecule agonists of the farnesoid-X-receptor (FXR) signaling pathway (AID 743220)
Settings: HEK293T FXR-UAS-bla, beta-lactamase FRET ratio, 16 h; series mostly up to 62.6 µM; activation: at the top concentration
Excerpt: National Center for Advancing Translational Sciences [NCATS]
NIH Chemical Genomics Center [NCGC]
U.S. Environmental Protection Agency [EPA]
National Institutes of Environmental Health Sciences [NIEHS]
National Toxicology Program [NTP]
U.S. Food and Drug Administration [FDA]
The farnesoid-X-receptor (FXR), a nuclear hormone receptor, is highly expressed in liver, intestine, kidney and adrenal cortex. Natural ligands of FXR are the bile acids (Cholic acid, Chenodeoxy cholic acid etc). FXR is an important regulator of diverse metabolic pathways, including the bile acid homeostasis, lipid and glucose metabolisms. FXR regulates the expression of target genes by binding either as a monomer or as a heterodimer with the retinoid X receptor (RXR). Numerous studies have reported that FXR exerts protective function during cholestasis, diabetes, liver regeneration, and cancer. To identify compounds that activate FXR signaling, GeneBLAzer FXR-UAS-bla HEK 293T cell line (Invitrogen, Carlsbad, CA) containing a beta-lactamase reporter gene under the control of a UAS response element was used to screen the Tox21 10K compound library.
Tox21 Assay Protocol Summary:
FXR-bla cells were dispensed at 5000 cells/5uL/well in 1536-well black wall/clear bottom plates using a Multidrop Combi (Thermo Fisher Scientific, Waltham, MA) dispenser. After the assay plates were incubated at 37C and 5% CO2 for 5 h, 23 nL of compounds dissolved in DMSO, positive controls or DMSO only was transferred to the assay plate by a Pintool station (Kalypsys, San Diego, CA). The assay plates were incubated at 37C for 16 h. After 1 uL of LiveBLAzerTM B/G FRET substrate was added using a Bioraptr Flying Reagent Dispenser (FRD) workstation (Beckman Coulter, Indianapolis, IN), the plates were incubated at room temperature for 2 h, and fluorescence intensity was measured by an Envision plate reader (PerkinElmer, Shelton, CT).
Potency is read from the fitted curve at half-maximal effect.

| Structure (SMILES) | Potency | activation |
| --- | --- | --- |
| Nc1cccc(C(F)(F)F)c1 | inactive | – |
| CCOC(=O)CC(=O)OCC | inactive | – |
| CN=C(NC#N)NCCSCc1nc[nH]c1C | inactive | – |
| Nc1nc(N)c2nc(-c3ccccc3)c(N)nc2n1 | 49.5 µM (active) and 21.1 µM (active) | – |
| Cc1cc(C)c(O)c(C)c1 | inactive | – |
| CC(=O)OCc1ccc2c(c1)OCO2 | inactive | – |
| CCOC(=O)c1ccc(O)cc1 | inactive | – |
| C=C(CC(=O)O)C(=O)O | inactive | – |
| O=C1OC(=O)c2c(Cl)c(Cl)c(Cl)c(Cl)c21 | inactive | – |
| CC(COCC(C)OC(=O)c1ccccc1)OC(=O)c1ccccc1 (centres undefined) | inactive | – |
| COc1ccccc1[N+](=O)[O-] | inactive | – |
| Cc1ccc(C(C)C)cc1 | inactive | – |
| COCN(COC)c1nc(N(COC)COC)nc(N(COC)COC)n1 | inactive | – |
| C=C1C[C@]23C[C@@]1(O)CC[C@H]2[C@@]12C=C[C@H](O)[C@@](C)(C(=O)O1)[C@H]2[C@@H]3C(=O)O | inactive | – |
| Cc1ccccc1Cl | – | -1.22% [at 81.1 µM] |
| CC(C=O)Cc1ccc(C(C)(C)C)cc1 (centres undefined) | inactive | – |
| C=C(C)CC(C)(C)C | inactive | – |
| NC(N)=S | inactive | – |
| COc1ccc([C@@H]2CC(=O)c3c(O)cc(O[C@@H]4O[C@H](CO[C@@H]5O[C@@H](C)[C@H](O)[C@@H](O)[C@H]5O)[C@@H](O)[C@H](O)[C@H]4O)cc3O2)cc1OC | inactive | – |
| CC(=O)CC(=O)N(C)C | inactive | – |

| Structure (SMILES) | Potency | activation |
| --- | --- | --- |
| CCCCCCC(=O)O | inactive | – |
| COc1ccc2cc3[n+](cc2c1OC)CCc1cc2c(cc1-3)OCO2 | – | -1.02% |
| COC(=O)CCCCC(=O)OC | inactive | – |
| NCCNCCNCCN | inactive | – |
| Cc1ccc([N+](=O)[O-])cc1N | inactive | – |
| O=C(O)Cc1c[nH]c2ccccc12 | inactive | – |
| CCCCC(CC)COC(=O)c1ccc(C(=O)OCC(CC)CCCC)cc1 (centres undefined) | – | 2.57% |
| CCCCCCCCCCCCCC(=O)O | inactive | – |
| CCn1cc(C(=O)O)c(=O)c2cc3c(cc21)OCO3 | inactive | – |
| CCCCC(=O)O | inactive | – |
| Oc1ccc(Cc2ccccc2O)cc1 | inactive | – |
| CCc1cccc(O)c1 | inactive | – |
| O=Cc1ccc(CO)o1 | inactive | – |
| NC1CCCCC1N (centres undefined) | inactive | – |
| CC(C)c1ccc(C(C)C)cc1 | inactive | – |
| OB(O)O | inactive | – |
| Cc1ncc(CO)c(CO)c1O | inactive | – |
| Cc1cc(CC(=O)O)n(C)c1C(=O)c1ccc(Cl)cc1 | – | -0.449% |
| Cc1ccc(Cl)cc1 | inactive | – |
